The results in this text go back to PubChem BioAssay AID588413 (Sanford-Burnham Center for Chemical Genomics, 2011).

Out of some 340,000 compounds screened, about 2,500 (0.74%) were called active. This excerpt belongs to a sample that is enriched for actives. A number with no mark means an inactive call.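 Rule for the calls: active = inhibition above about 55% (limit read from the data); inactive = the rest.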

The nature of this test: blockers of Gli reporter signaling – luciferase luminescence, Sufu-KO-LIGHT cells, uHTS, primary screen (AID 588413).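 Note: 0% = DMSO-treated cells and 100% = wells with medium but no cells.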 To be noted: Sufu-KO-LIGHT fibroblasts, at 5 µM, hits give high values.
The inhibition is the drop in the measured response relative to a control, in per cent. `Cn1nccc1C(=O)NC1CCCc2c1cnn2-c1ccc(F)cc1F` (centres undefined): the inhibition is 73% (active).

In the case of `CC(C)NC(=O)C(=O)NCCN1CCN(S(=O)(=O)c2ccc(Cl)cc2)CC1`, the inhibition is -1.75%.

With `CC[n+]1cc(C)ccc1/C=C/c1ccc(N(C)C)cc1`, the inhibition was 81.8% (active).

`Fc1ccc(CNc2nc3ccccc3n3nnnc23)cc1`: the inhibition is -6.79%.

`COC(=O)Cc1nc2c(N)nc(N)nc2[nH]c1=O`: the inhibition is 5.09%.

Regarding `N#Cc1c(-c2cccs2)nc(SCC(=O)c2ccc(Br)cc2)[nH]c1=O`, the inhibition is 4.3%.

Regarding `O=C(CS(=O)(=O)c1cn(Cc2cccc(F)c2)c2ccccc12)N1CCCCC1`, the inhibition is 9.01%.

Turning to `CCC1=[N+]([O-])C(C)(/C(C)=N\O)N(O)C1(C)C` (centres undefined), the inhibition was 17.9%.

For `CC(=O)NCC(=O)N(C)C(C(=O)Nc1ccc2c(c1)OCCO2)c1ccccc1` (centres undefined), the inhibition was -14.5%.

As for `O=C(/C=C/c1ccc([N+](=O)[O-])o1)NNC(=O)c1ccc(F)cc1`, the inhibition was 67.6% (active).

As for `COc1cccc(C(=O)Nc2c3c(nn2-c2cccc(C)c2C)CS(=O)(=O)C3)c1OC`, the inhibition is 5.94%.

As to `O=C(O)c1ccc(/C=C2\SC(=S)N(NC(=O)c3ccc(Br)cc3)C2=O)cc1`, the inhibition was 10%.

Turning to `O=C(c1snnc1-c1ccccc1)N1CCOCC1`, the inhibition was 9.83%.

In the case of `COc1cc(C(=O)OC(C)C(=O)NCC2CCCCC2)cc(NC(=O)c2ccco2)c1OC` (centres undefined), the inhibition is 61.1% (active).

Regarding `COc1ccc(C2C(C#N)=C(/N=C/N3CCOCC3)OC3=C2C(=O)CC(C)(C)C3)cc1OC` (centres undefined), the inhibition was 1.58%.

On to `CCOC(=O)c1c(C)nn(-c2ncccc2NC(=O)CCC(=O)O)c1C`, for which the inhibition is 1.77%.

With `COc1ccc(CCNC(=O)CSc2nc3[nH]ncc3c(=O)n2-c2cccc(C(F)(F)F)c2)cc1OC`, the inhibition is 0.76%.

As for `CCc1ccc(C2C(C#N)=C(N)N(N(C)C)C3=C2C(=O)CCC3)s1` (centres undefined), the inhibition is -0.42%.

Take `O=C1/C(=C\c2ccc([N+](=O)[O-])cc2)CS(=O)(=O)C/C1=C/c1ccc([N+](=O)[O-])cc1`: the inhibition is 65.4% (active).

In the case of `Cc1ccc(S(=O)(=O)N2C[C@@H]3CCCC[C@@H]3[C@@H](C)[C@H]2c2cn(Cc3ccccc3)c3ccc(F)cc23)cc1`, the inhibition is 72.8% (active).

With `CC(C)Oc1ccc(CN2CCC(n3nccc3NC(=O)c3cccnc3)CC2)cc1`, the inhibition is 61.3% (active).

`COC(=O)c1cc(=O)n(-c2c(Cl)cc(C(F)(F)F)cc2Cl)[nH]1`: the inhibition was 5.78%.

For `CC[C@]12c3[nH]c4ccc(OC)cc4c3CCN1C(=O)C(CC(=O)NCc1ccco1)C[C@@H]2C(=O)N1CCN(C(=O)C2CC2)CC1` (some centres undefined), the inhibition was -2.82%.

On to `CC(=O)Nc1ccc(Nc2c3ccccc3nc3ccccc23)cc1`, for which the inhibition is 75% (active).

Consider `O=C(COc1ccc(Cl)cc1Cl)NCCCNC(=O)c1cnccn1`, for which the inhibition is -2.79%.

In the case of `OC(c1ccc(Cl)cc1)C(CN1CCOCC1)c1ccccc1` (centres undefined), the inhibition is -27.6%.

For the compound `CCCOc1ccc(Cc2c(O)nc(SC)[nH]c2=O)cc1C`, the inhibition is -2.99%.

`CC1(C)CCSC(/C=C/c2ccccc2)=N1`: the inhibition was 4.7%.

In the case of `Cc1[nH]nc(-c2ccc(OCc3cnn(-c4ccccc4)c3)cc2O)c1Oc1ccc(Cl)cc1`, the inhibition is 4.97%.

In the case of `OCC1(Cc2ccccc2)CCN(Cc2cc3ccccc3o2)CC1`, the inhibition was 22.4%.

Regarding `CC(=O)OCC(COC(C)=O)OC(C)=O`, the inhibition is -14.9%.

Consider `Cc1ccc(-c2cn3cc(C)ccc3n2)cc1`, for which the inhibition was 63.8% (active).

Take `CC1=NNC(=O)C1CCC(=O)N/N=C(\C)c1ccc(Cl)cc1` (centres undefined): the inhibition is 3.52%.

For `CC1(C)CC2CC(C)(CN2c2ncnc3ccc(Br)cc23)C1` (centres undefined), the inhibition is 62.2% (active).

With `COc1cccc(-n2cc(C(=O)O)c3ccccc3c2=O)c1`, the inhibition was 59.2% (active).

Turning to `Cc1cc([N+](=O)[O-])c(-c2ccc(/C=N/n3cnnc3)o2)cc1Cl`, the inhibition is 95.2% (active).

For `CCOC(=O)N(Cc1ccccc1)C1CC1`, the inhibition is 0.91%.

On to `N=c1c2c3c(sc2nc2n1CCCCC2)CCCC3`, for which the inhibition is -5.48%.

For the compound `CCC(C)Cn1c(O)cc2nn(-c3nc4ccccc4s3)c(=O)c-2c1C` (centres undefined), the inhibition is 83.4% (active).

`COc1cc(C(=O)N2CCN(C3CCC(C)CC3)CC2)cc(OC)c1OC` (centres undefined): the inhibition was 5.83%.

In the case of `N#Cc1ccc(CN2CCN(CC(=O)Nc3ccccc3C(=O)NC3CC3)CC2)cc1`, the inhibition was -0.74%.

Consider `O=C(CCN1C(=O)c2ccccc2C1=O)C1=NN[C@@H]2C(=O)N(c3ccc(F)cc3)C(=O)[C@H]12`, for which the inhibition is 27.5%.

Regarding `COc1ccc(C(=O)NC2CC(C)(C)Cc3c2cnn3-c2ccccc2C)o1` (centres undefined), the inhibition is 3.2%.

Turning to `O=C(NCC(=O)N1CCCCCCC1)c1ccccc1Cl`, the inhibition is -20.5%.

Take `COc1ccc(/C(C)=N\NC(=O)c2ccc(-c3ccccc3)cc2)c(F)c1`: the inhibition was 2.32%.

With `COc1ccc(CCNC(=O)CCn2c(=O)c3ccccc3n(CC(=O)NCC3CCCO3)c2=O)cc1OC` (centres undefined), the inhibition is 2.58%.

Turning to `COc1ccc(NC(=O)CCC(=O)Nc2cc(OC)c(NC(=O)c3ccco3)cc2OC)c(OC)c1`, the inhibition is 15.2%.

As to `Cc1nn(C(C)(C)C)c(OC(=O)CC(C)C)c1S(=O)(=O)c1ccccc1`, the inhibition was 12.6%.

Take `Cc1ccc(S(=O)(=O)N(C)C)cc1NC(=O)c1ccc(-n2cncn2)c([N+](=O)[O-])c1`: the inhibition was 5.99%.

`COc1ccccc1N(CC(=O)Nc1ccccc1C(=O)N1CCCC1)S(C)(=O)=O`: the inhibition is -5.37%.

Consider `NC(=O)c1ccc(N2CCCC2)nc1`, for which the inhibition is 1.14%.

For the compound `CC(C)c1ccc2c(c1)c(SC(C)(C)C)c(CC(C)(C)C(=O)O)n2Cc1ccc(Cl)cc1`, the inhibition was -0.1%.

As for `COc1cc2c(cc1OC)CN(CC(=O)Nc1ccc(F)cc1)CC2`, the inhibition is 9.09%.

Consider `Brc1c(CSc2nncc3ccccc23)nc2ccccn12`, for which the inhibition was 65% (active).

As for `Cc1ccc(-c2nc(CSCC(=O)NC3CCN(Cc4ccccc4)CC3)c(C)o2)cc1`, the inhibition was 67.4% (active).

As for `O=C(C1CCCO1)N1CCN(C(=S)NC2CC2)CC1` (centres undefined), the inhibition is -11.3%.

`CC(C)c1ccc(Cc2nnc(NCCCO)[nH]c2=O)cc1`: the inhibition is -3.48%.

With `CCc1cc2cc(OC)ccc2nc1SCC(=O)Nc1cc(OC)c(OC)cc1C(=O)O`, the inhibition is -8.77%.

Consider `CCOc1ccccc1N1CN(Cc2ccccc2)CNC1=S`, for which the inhibition was -9.38%.

`Cc1ccsc1C(=O)OCC(=O)Nc1cccc(F)c1`: the inhibition was -43.7%.

As to `CCn1nc(C(=O)Nc2ccc(N3CCOCC3)cc2)c2ccccc2c1=O`, the inhibition was 6.24%.

For the compound `CCCCn1nc(C(=O)OCC(=O)Nc2sccc2C(N)=O)c2ccccc2c1=O`, the inhibition is -33%.

In the case of `CO/N=C/c1cn(-c2ccc(Cl)cc2)nn1`, the inhibition was -5.6%.

Regarding `Cc1ccc2c(c1)N(CC(=O)NCCc1ccc(Cl)cc1)C(=O)c1cccnc1O2`, the inhibition was -9.76%.

As to `O=C1[C@@H](c2ccccc2)[C@@H](c2ccccc2)N1c1cccnc1`, the inhibition is 7.59%.

Turning to `COc1cc(C(F)(F)F)c(C(=O)N(C)c2ccc(Cl)cc2)cn1`, the inhibition was 0.82%.

As to `CCOC(=O)CN(C(=O)COc1nc(-c2ccccc2)cc(C)c1C#N)c1ccc(F)cc1`, the inhibition is 5.59%.

Turning to `COc1ccc(OC)c(C2C3=C(N=c4s/c(=C\c5cccc(O)c5)c(=O)n42)c2ccccc2CC3)c1` (centres undefined), the inhibition was -4.15%.

As for `CN(C)c1ccc(CNC2C3CC4CC(C3)CC2C4)cc1` (centres undefined), the inhibition was 1.25%.

Consider `CC(=O)c1cc(-c2ccccc2)n(CCC(=O)NC2CCCCCC2)c1C`, for which the inhibition is 1.89%.

With `CCS(=O)(=O)Nc1ccc(C2=NN(S(=O)(=O)c3ccc(F)cc3)C(c3ccco3)C2)cc1` (centres undefined), the inhibition is 1.29%.

For `COc1ccc(CNc2c(CO)cnc3c2cnn3C)cc1`, the inhibition was 25.4%.

As to `CSc1ncccc1C(=O)Nc1ccc(C)cn1`, the inhibition was -28.8%.

`NC(=O)C1CCN(C(=O)c2cc(S(=O)(=O)N3CCN(c4ccccc4)CC3)ccc2Cl)CC1`: the inhibition is 3.01%.

On to `C=CCNC(=O)COc1coc(CN2CCN(Cc3ccccc3)CC2)cc1=O`, for which the inhibition is 3.43%.

As for `CCN1/C(=C/c2ccc3ccc(C)cc3[n+]2CC)Sc2ccccc21`, the inhibition is 79.4% (active).

As for `Oc1ccc(/C=N/Nc2ccc(C(F)(F)F)cn2)cc1O`, the inhibition is 75.1% (active).

Turning to `O=C(CNc1ccc(F)cc1F)NC(=O)NCc1ccco1`, the inhibition was -1.84%.

`COc1ccccc1NC(=O)CCSc1nnc(-c2ccc(O)cc2)o1`: the inhibition is -0.57%.

Consider `CC(C)(C)c1cc(C(=O)NN)n(Cc2ccc(Cl)cc2Cl)n1`, for which the inhibition was -3.86%.

Regarding `Cc1ccc(Cl)cc1-c1ccc(/C=N/n2cnnc2)o1`, the inhibition was 20.2%.

Consider `Cc1cc(NC(=O)CN2CCCC(C)C2)n(-c2nc3ccccc3s2)n1` (centres undefined), for which the inhibition is 20%.

Turning to `Cc1cc(C)n(-c2c(F)c(F)c(COC(=O)c3ccccc3)c(F)c2F)n1`, the inhibition is 6.99%.

Regarding `Cc1ccc(COc2ccc(C(=O)NN)cc2)cc1`, the inhibition is -19.9%.

As to `Cc1ccc(CN2CCN(c3ncccn3)CC2)c(C)c1`, the inhibition is 1.86%.

Take `Cc1ccc2nc(SCC(=O)NC3CCCC3)[nH]c2c1`: the inhibition is 19.8%.

Take `CCCN(c1ccc(C)cc1)c1nc(=O)c2cccnc2s1`: the inhibition is 11.6%.

As to `C/C(=N\NC(=O)c1ccccc1F)c1ccccn1`, the inhibition was 58.4% (active).

As for `COc1ccc(CCNC(=O)C(=O)NCC2OCCN2S(=O)(=O)c2cccs2)cc1OC` (centres undefined), the inhibition is 1.51%.

In the case of `COc1ccc(CCC(=O)c2ccc(OC)cc2)cc1`, the inhibition was 1.15%.

In the case of `CCCc1c(C(=O)Nc2ccc(F)cc2)cnn1-c1ccccc1`, the inhibition was -12.3%.

With `C=CCc1c(C)nc2cc(-c3ccccc3)[nH]n2c1=O`, the inhibition was 27.4%.

Consider `O=C(N/C(=C\c1ccc([N+](=O)[O-])cc1)C(=O)N1CCOCC1)c1cccc(Br)c1`, for which the inhibition is 14.4%.

As to `CCCCNc1nc2c(c(=O)n(C)c(=O)n2C)n1Cc1cccc(OC)c1`, the inhibition is 73.1% (active).
